Test results reported in PubChem BioAssay (NCATS).
Inconclusive results are not listed. Activity calls are given as the source filed them. Calls come from the whole dose curve; as a rule, active = well fitted activation curve with a large enough effect; inconclusive = small, poorly fitted or top-dose-only effect; inactive = flat fitted curve, though single readings scatter.

Assay: Cellular Toxicity (caspase-3) Hek293 (AID 664);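 note: cells exposed to compound for 16 h at 37 °C before readout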
Details: HEK293 caspase-3 activation, DMSO = 0%, 100 µM tamoxifen = 100%; series mostly up to 92.2 µM
Text: NIH Chemical Genomics Center [NCGC]
NIH Molecular Libraries Screening Centers Network [MLSCN]
National Institutes of Environmental Health Sciences [NIEHS]
National Toxicology Program [NTP]
We have developed a 1536-well cell-based assay for quantitative high throughput screening (qHTS) against a number of cell lines to determine in vitro caspase 3/7 of small molecules. This particular assay uses the Hek 293 cell line which is derived from human embryonic kidney cells.
NCGC Assay Protocol Summary:
The Caspase-Glo 3/7 assay (Promega) is a homogeneous method to measure caspase-3 and caspase-7 activities in cultured cells. The quantitation of caspase 3/7 activity is based on the cleavage of a peptide-aminoluciferin substrate. After caspase cleaves the substrate the free aminoluciferin is liberated and serves as the substrate of luciferase, which generates the light. The luminescent signal is proportional to amount of caspase 3/7 activity present.
Using the Caspase-Glo 3/7 assay, the amount of caspase 3/7 activity was measured in the Hek 293 cell line with complete culture medium following compound treatment for 16 hours. The assay was performed in opaque white 1536-well plates. In the screen, tamoxifen and doxorubicin were used as positive controls. Library compounds were measured for their ability to cause the activation of caspase 3/7 in the cell line, as reflected by an increase in luminescence signal, in a concentration-dependent manner. Data were normalized to the controls for basal activity (DMSO only) and 100% stimulation (100 uM tamoxifen). AC50 values were determined from concentration-response data modeled with the standard Hill equation.
qHTS protocol for caspase 3/7 assay in Hek 293 cells
[Step] [Parameter] [Value] [Description]
2. Time; 5 hr; 37 °C incubation
4. Controls; 23 nL; Tamoxifen 0.23 uM to 100 uM & Doxorubicin 7.0 pM to 100 uM
5. Time; 16 hr; 37 °C incubation
6. Reagent; 5 uL; Caspase-Glo 3/7 reagent
7. Time; 20 min; Room Temperature
8. Detection; Luminescence; Viewlux plate reader
Keywords: caspase 3/7, apoptosis, Hek 293 cell line, luminescence, NTPHTS, NTPHTS_NCGC, NIEHS, EPA, DSSTox, MLSMR, MLSCN, NIH Roadmap, qHTS, NCGC

| Structure (SMILES) | outcome |
| --- | --- |
| Clc1cccc(C(Cl)(Cl)Cl)n1 | inactive |
| C=CCc1ccc2c(c1)OCO2 | inactive |
| Nc1ccccc1Cl | inactive |
| C=CC(N)=O | inactive |
| O=[N+]([O-])c1ccc(Cl)c(Cl)c1 | inactive |
| CCC[CH2][Sn]([Cl])([Cl])[Cl] | inactive |
| O=C(Cl)/C=C/C(=O)Cl | inactive |
| C=CCOC(=O)c1ccccc1N | inactive |
| S=C=Nc1cccc2ccccc12 | inactive |
| O=C=NC1CCCCC1 | inactive |
| Brc1ccccc1 | inactive |
| CCOc1ccc(N)cc1 | inactive |
| C[C@]12CC[C@H]3[C@@H](CCC4=CC(=O)CC[C@@]43C)[C@@H]1CC[C@@H]2O | inactive |
| C=C(C)C(=O)OCC1CO1 (stereo not given) | inactive |
| C=CCOC(C)=O | inactive |
| Cc1cccc([N+](=O)[O-])c1 | inactive |
| O=C(Cl)C(Cl)(Cl)Cl | inactive |
| COc1ccc(N)cc1 | inactive |
| CCCOC(=O)c1ccccc1C(=O)OCCC | inactive |
| c1ccc(-c2ccccc2)cc1 | inactive |

| Structure (SMILES) | outcome |
| --- | --- |
| [O-][Br+2]([O-])O | inactive |
| ClCBr | inactive |
| CCNc1nc(Cl)nc(NC(C)C)n1 | inactive |
| C1CCC2CCCCC2C1 (stereo not given) | inactive |
| C=CCc1ccc(OC)cc1 | inactive |
| CCN(CC)c1ccccc1 | inactive |
| CCCSC(=O)Cl | inactive |
| c1nc[nH]n1 | inactive |
| CCSC(=O)Cl | inactive |
| O=C1C(Cl)=C(Cl)C(=O)C(Cl)=C1Cl | inactive |
| C=CC(=O)OCC | inactive |
| COC(=O)NC(=S)Nc1ccccc1NC(=S)NC(=O)OC | inactive |
| Brc1ccc(Oc2cc(Br)c(Br)cc2Br)c(Br)c1 | inactive |
| Clc1nc(Cl)nc(Nc2ccccc2Cl)n1 | inactive |
| c1ccc(OP(Oc2ccccc2)Oc2ccccc2)cc1 | inactive |
| Cc1ccccc1N | inactive |
| C=CC(=C)C | inactive |
| CCCCOCCOP(=O)(OCCOCCCC)OCCOCCCC | inactive |
| C=CC1CC=CCC1 (stereo not given) | inactive |
| CC(O)CCl (stereo not given) | inactive |
